Assay results as given in PubChem BioAssay (NCATS).
Records with an inconclusive call do not appear. Activity calls are given as the source filed them. The call rests on the fitted dose curve; in most records, active means well fitted curve in the direction sought with a large enough effect; inconclusive means small, poorly fitted or top-dose-only effect, or another doubt; inactive means no such curve, though single readings can be large; an effect the other way counts as inactive or inconclusive.

Columns and labels:
[1] = biological target: Calcium and integrin-binding protein 1 (Homo sapiens) (UniProt Q99828); experiment: Primary qHTS for Identification of Calcium Integrin Binding Protein 1 (CIB1) Competitor (AID 1508620);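 further: GST tagged CIB1 binding a fluorescein labelled alphaIIb integrin peptide tracer; top concentration of the series differs between compounds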
How it was run: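 Fluorescence polarization competition: CIB1-GST (1 uM final) preincubated with compound 15 min at room temperature, then FITC-labeled alphaIIb peptide (100 nM final) added for another 15 min. Polarization read at Ex 480/Em 540.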

[2] = Primary qHTS for inhibitors of nuclear receptor binding SET domain protein 2 (NSD2) in an isogenic RCH-ACV NSD2 p.E1099K mutant (9B) (AID 1645876); further: nearly all actives have a fitted effect of over 70% in size
[3] = Primary qHTS for inhibitors of nuclear receptor binding SET domain protein 2 (NSD2) in an RCH-ACV wild type WT cells (2C) (AID 1645877); further: nearly all actives have a fitted effect of over 70% in size
On the % scale 0 is the no-effect control and ±100 the full control effect.

Sequence of Calcium and integrin-binding protein 1 (Homo sapiens) (Q99828 whole entry, looked up): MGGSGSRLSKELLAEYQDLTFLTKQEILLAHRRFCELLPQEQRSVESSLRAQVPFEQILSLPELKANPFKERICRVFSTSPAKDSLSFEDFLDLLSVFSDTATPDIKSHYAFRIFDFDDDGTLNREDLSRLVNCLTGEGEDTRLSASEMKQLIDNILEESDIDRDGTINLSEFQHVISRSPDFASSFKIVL

CC(=O)c1ccc(O[C@@H]2OC[C@@H](O)[C@H](O)[C@H]2O[C@]2(CO)O[C@H](CO)[C@@H](O)[C@@H]2O)c(O)c1
inactive: Potency [1] | Potency [2] | Potency [3]

CC(CCc1ccc(O)cc1)O[C@@H]1O[C@H](CO[C@@H]2OC(CO)[C@H](O)[C@H]2O)[C@@H](O)[C@H](O)[C@H]1O (some centres not stated)
inactive: Potency [1] | Potency [2] | Potency [3]

CC(C)=CCC[C@](C)(O[C@@H]1O[C@H](CO[C@@H]2OC[C@H](O)[C@H](O)[C@H]2O)[C@@H](O)[C@H](O)[C@H]1O)[C@H]1CC[C@]2(C)[C@@H]1[C@H](O)C[C@@H]1[C@@]3(C)CC[C@H](O[C@@H]4O[C@H](CO)[C@@H](O)[C@H](O)[C@H]4O[C@@H]4O[C@H](CO)[C@@H](O)[C@H](O)[C@H]4O)C(C)(C)[C@@H]3CC[C@]12C
inactive: Potency [1] | Potency [2] | Potency [3]

CC(C)C1(O)C=C2C(=O)CC3C(C)(C(=O)O)CCCC3(C)C2CC1 (configuration not stated)
inactive: Potency [1] | Potency [2] | Potency [3]

CC1(C)CC[C@]2(C(=O)O)[C@H](O)C[C@]3(C)C(=CCC4[C@@]5(C)CC[C@H](O[C@@H]6OC[C@@H](O)[C@H](O)[C@H]6O)[C@@](C)(C(=O)O)C5CC[C@]43C)[C@@H]2C1 (some centres not stated)
inactive: Potency [1] | Potency [2] | Potency [3]

C[C@]12CCC[C@](C)(C(=O)O)C1CCC13CC(CO)C(CCC12)C3 (some centres not stated)
inactive: Potency [1] | Potency [2] | Potency [3]

C[C@H]1CCN2C[C@]34C[C@@]5(C(=O)Nc6c5ccc5c6OC=CC(C)(C)O5)C(C)(C)C3C[C@]12C(=O)N4C (some centres not stated)
inactive: Potency [1] | Potency [2] | Potency [3]

CC1CC=C2C1CC1(O)C(=O)CC2(C)C1(C)CO (configuration not stated)
inactive: Potency [1] | Potency [2] | Potency [3]

CC1OC(OC2C(OC3C(O[C@H]4CC[C@@]5(C)C(CC[C@]6(C)C5C(=O)CC5=C7CC(C)(C)CC(O)[C@]7(C)CC[C@]56C)C4(C)C)OC(C(=O)O)C(O)C3O)OCC(O)C2O)C(O)C(O)C1O (some centres not stated)
inactive: Potency [1] | outcome [2] inactive [at 9.23 µM] | outcome [3] inactive [at 9.23 µM]

C[C@@H]1O[C@@H](OC2C(O[C@H]3[C@H](O[C@H]4CC[C@@]5(C)C(CC[C@]6(C)C5CC=C5C7CC(C)(C)CC(O)[C@]7(C)CC[C@]56C)C4(C)C)O[C@H](C(=O)O)[C@@H](O)[C@@H]3O)OC(CO)C(O)C2O)[C@H](O)[C@H](O)[C@H]1O (some centres not stated)
inactive: Potency [1] | activity change, negative = viability loss [2] 3.07% [at 9.23 µM] | outcome [3] inactive [at 9.23 µM]

COc1cc(/C=C/C(=O)O[C@@H]2C[C@](O)(C(=O)O)C[C@@H](O)[C@H]2O)ccc1O
inactive: Potency [1] | Potency [2] | Potency [3]

O=C(/C=C/c1ccccc1)O[C@@H]1[C@@H](CO)O[C@@](CO)(O[C@H]2O[C@H](CO)[C@@H](O)[C@H](O)[C@H]2O)[C@H]1O
inactive: Potency [1] | Potency [2] | Potency [3]

C=C1C(O)CC2C(C(=O)O)=COC(OC3OC(CO)C(O)C(O)C3OC(=O)/C=C\c3ccc(O)cc3)C12 (configuration not stated)
inactive: Potency [1] | Potency [2] | Potency [3]

C=C1CC[C@]2(C(=O)O[C@@H]3O[C@H](CO)[C@@H](O)[C@H](O)[C@H]3O)CC[C@]3(C)C(=CCC4[C@@]5(C)C[C@H](O)[C@@H](O[C@@H]6O[C@H](C(=O)O)[C@@H](O)[C@H](O)[C@H]6O)[C@](C)(C=O)C5CC[C@]43C)C2C1 (some centres not stated)
inactive: Potency [1] | activity change, negative = viability loss [2] -1.03% [at 9.23 µM] | activity change, negative = cell killing [3] -2.63% [at 9.23 µM]

COC(=O)C1=CO[C@@H](O[C@@H]2O[C@H](CO)[C@@H](O)[C@H](O)[C@H]2O)[C@@H]2C(C)CC(=O)[C@]12O (some centres not stated)
inactive: Potency [1] | Potency [2] | Potency [3]

O=C(OC1C=C(CO)C2C(OC3OC(CO)C(O)C(O)C3O)OC=CC12O)c1ccc(O)cc1 (configuration not stated)
inactive: Potency [1] | Potency [2] | Potency [3]

OC[C@@]1(O)CO[C@@H](OC[C@H]2O[C@@H](OCc3ccccc3)[C@H](O)[C@@H](O)[C@@H]2O)[C@@H]1O
inactive: Potency [1] | Potency [2] | Potency [3]

CC1(C)CC[C@]2(C(=O)O[C@@H]3O[C@H](CO)[C@@H](O)[C@H](O)[C@H]3O)CC[C@]3(C)C(=CCC4[C@@]5(C)CC[C@H](O[C@@H]6O[C@H](C(=O)O)[C@@H](O)[C@H](O)[C@H]6OC6OC(CO)C(O)C(O)C6O)C(C)(C)C5CC[C@]43C)[C@@H]2C1 (some centres not stated)
inactive: Potency [1] | activity change, negative = viability loss [2] 0.32% [at 9.23 µM] | activity change, negative = cell killing [3] -5.08% [at 9.23 µM]

C[C@@H]1O[C@@H](OC[C@H]2O[C@@H](OCc3ccccc3)[C@H](O)[C@@H](O)[C@@H]2O)[C@H](O)[C@H](O)[C@H]1O
inactive: Potency [1] | Potency [2] | Potency [3]
